Counter-ions that a name gives are not always drawn.
Tests used:
Conditions in all cases: treatment time: 24 h
A549-ACTB-RAB5A [1] = assay: lowest phenotypically active concentration; higher = less potent
Summary of the method: (§1)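 The reporter lines, fifteen in total and built by gene editing in A549, HepG2 and WPMY1 cells, used BFP for segmentation alongside GFP and RFP/FusionRed markers. Each was treated at 0.3, 1, 3 or 9 µM for 24 h in four wells and then imaged live, with live-cell features normalised to solvent control wells. Deviation meant ≥3 of 4 wells beyond the 95th percentile of control Euclidean distances; reproducibility meant a median replicate Pearson correlation above the 95th percentile of non-replicates. Only conditions meeting both were scored as phenotypically active.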

A549-CANX-COX4 [2] = assay: as above
Summary of the method: as §1

A549-TUBA1B-RELA [3] = assay: as above
Summary of the method: as §1

A549-ACTB-RAB5A [4] = assay: phenotypically active (imaging signature differs from DMSO and reproducible) at any of 0.3-9 uM (binary (1 = active, 0 = inactive)); higher = active
Summary of the method: as §1

A549-CANX-COX4 [5] = assay: as above
Summary of the method: as §1

A549-GM130-SQSTM1 [6] = assay: as above
Summary of the method: as §1

A549-TP53BP1-CLTA = assay: as above
Summary of the method: as §1

A549-TUBA1B-RELA [7] = assay: as above
Summary of the method: as §1

HepG2-ACTB-RAB5A [8] = assay: as above
Summary of the method: as §1

HepG2-CANX-COX4 = assay: as above
Summary of the method: as §1

HepG2-GM130-SQSTM1 = assay: as above
Summary of the method: as §1

HepG2-TP53BP1-CLTA = assay: as above
Summary of the method: as §1

HepG2-TUBA1B-RELA = assay: as above
Summary of the method: as §1

WPMY1-ACTB-RAB5A = assay: as above
Summary of the method: as §1

WPMY1-CANX-COX4 = assay: as above
Summary of the method: as §1

WPMY1-GM130-SQSTM1 = assay: as above
Summary of the method: as §1

WPMY1-TP53BP1-CLTA = assay: as above
Summary of the method: as §1

WPMY1-TUBA1B-RELA = assay: as above
Summary of the method: as §1

A549-GM130-SQSTM1 [9] = assay: lowest phenotypically active concentration; higher = less potent
Summary of the method: as §1

HepG2-ACTB-RAB5A [10] = assay: as above
Summary of the method: as §1

SMILES	lowest phenotypically active concentration (A549-ACTB-RAB5A [1])	lowest phenotypically active concentration (A549-CANX-COX4 [2])	lowest phenotypically active concentration (A549-TUBA1B-RELA [3])	phenotypically active (A549-ACTB-RAB5A [4])	phenotypically active (A549-CANX-COX4 [5])	phenotypically active (A549-GM130-SQSTM1 [6])	phenotypically active (A549-TP53BP1-CLTA)	phenotypically active (A549-TUBA1B-RELA [7])	phenotypically active (HepG2-ACTB-RAB5A [8])	phenotypically active (HepG2-CANX-COX4)	phenotypically active (HepG2-GM130-SQSTM1)	phenotypically active (HepG2-TP53BP1-CLTA)	phenotypically active (HepG2-TUBA1B-RELA)	phenotypically active (WPMY1-ACTB-RAB5A)	phenotypically active (WPMY1-CANX-COX4)	phenotypically active (WPMY1-GM130-SQSTM1)	phenotypically active (WPMY1-TP53BP1-CLTA)	phenotypically active (WPMY1-TUBA1B-RELA)	lowest phenotypically active concentration (A549-GM130-SQSTM1 [9])	lowest phenotypically active concentration (HepG2-ACTB-RAB5A [10])
CC(C)C(=O)SCCCCCCC(=O)Nc1nc(-c2ccccc2)cs1	1 µM	1 µM	9 µM	1 (active)	1 (active)	0 (inactive)	0 (inactive)	1 (active)	0 (inactive)	1 (active)	0 (inactive)	0 (inactive)	0 (inactive)	1 (active)	1 (active)	1 (active)	1 (active)	1 (active)	–	–
N#C/C(=C/c1ccc(O)c(O)c1)C(=O)NCCCCc1ccccc1	9 µM	9 µM	9 µM	1 (active)	1 (active)	1 (active)	0 (inactive)	1 (active)	1 (active)	1 (active)	1 (active)	1 (active)	0 (inactive)	1 (active)	1 (active)	1 (active)	1 (active)	1 (active)	9 µM	9 µM
CCCOc1ccc(CCc2nc3cc(-c4c(C)noc4C)ccc3n2CCN2CCOCC2)cc1	9 µM	9 µM	–	1 (active)	1 (active)	0 (inactive)	0 (inactive)	0 (inactive)	1 (active)	1 (active)	0 (inactive)	1 (active)	0 (inactive)	0 (inactive)	0 (inactive)	0 (inactive)	0 (inactive)	0 (inactive)	–	9 µM
O=c1c(-c2ccc(O)cc2)coc2cc(O[C@@H]3O[C@H](CO)[C@@H](O)[C@H](O)[C@H]3O)cc(O)c12 [Genistin]	9 µM	9 µM	9 µM	1 (active)	1 (active)	0 (inactive)	1 (active)	1 (active)	0 (inactive)	0 (inactive)	0 (inactive)	0 (inactive)	0 (inactive)	1 (active)	1 (active)	0 (inactive)	1 (active)	0 (inactive)	–	–
CC/C(=C(/c1ccccc1)c1ccc(OCCN(C)C)cc1)c1ccccc1 [tamoxifen]	3 µM	9 µM	3 µM	1 (active)	1 (active)	1 (active)	0 (inactive)	1 (active)	1 (active)	0 (inactive)	1 (active)	1 (active)	1 (active)	1 (active)	1 (active)	1 (active)	1 (active)	1 (active)	3 µM	9 µM
O=C(Nc1ccccc1)c1cc([N+](=O)[O-])ccc1Cl	9 µM	9 µM	3 µM	1 (active)	1 (active)	1 (active)	0 (inactive)	1 (active)	1 (active)	0 (inactive)	0 (inactive)	0 (inactive)	0 (inactive)	0 (inactive)	1 (active)	0 (inactive)	0 (inactive)	0 (inactive)	9 µM	9 µM
CC(C)n1c(/C=C/[C@@H](O)C[C@@H](O)CC(=O)O)c(-c2ccc(F)cc2)c2ccccc21 [fluvastatin]	1 µM	9 µM	–	1 (active)	1 (active)	1 (active)	1 (active)	0 (inactive)	1 (active)	1 (active)	1 (active)	1 (active)	1 (active)	1 (active)	1 (active)	1 (active)	1 (active)	1 (active)	9 µM	1 µM
C=C1C(=O)O[C@@H]2[C@H]3O[C@]3(C)CCC=C(C)CC[C@@H]12 [Parthenolide]	9 µM	9 µM	9 µM	1 (active)	1 (active)	1 (active)	0 (inactive)	1 (active)	1 (active)	1 (active)	1 (active)	0 (inactive)	0 (inactive)	1 (active)	1 (active)	1 (active)	0 (inactive)	1 (active)	9 µM	9 µM
COc1ccc(-c2cnc(-c3cccc4c3-c3ccccc3C4=O)o2)cc1	≤ 0.3 µM	≤ 0.3 µM	≤ 0.3 µM	1 (active)	1 (active)	1 (active)	1 (active)	1 (active)	0 (inactive)	0 (inactive)	0 (inactive)	0 (inactive)	0 (inactive)	1 (active)	1 (active)	1 (active)	1 (active)	1 (active)	≤ 0.3 µM	–
COc1c(Cl)cc2c([nH]c3cnccc32)c1NC(=O)c1cccnc1C [ML 120B dihydrochloride]	9 µM	9 µM	9 µM	1 (active)	1 (active)	1 (active)	0 (inactive)	1 (active)	1 (active)	1 (active)	0 (inactive)	1 (active)	0 (inactive)	0 (inactive)	0 (inactive)	0 (inactive)	0 (inactive)	0 (inactive)	3 µM	9 µM
CCc1cncnc1N1CCN(Cc2nc3cc(C(F)(F)F)ccc3[nH]2)CC1	3 µM	9 µM	–	1 (active)	1 (active)	1 (active)	0 (inactive)	0 (inactive)	1 (active)	1 (active)	1 (active)	1 (active)	1 (active)	0 (inactive)	0 (inactive)	0 (inactive)	0 (inactive)	1 (active)	9 µM	9 µM
Cc1cccc(C)c1OCC(=O)N[C@@H](Cc1ccccc1)[C@@H](O)C[C@H](Cc1ccccc1)NC(=O)[C@H](C(C)C)N1CCCNC1=O [lopinavir]	9 µM	9 µM	–	1 (active)	1 (active)	0 (inactive)	0 (inactive)	0 (inactive)	1 (active)	0 (inactive)	0 (inactive)	0 (inactive)	1 (active)	0 (inactive)	1 (active)	0 (inactive)	0 (inactive)	0 (inactive)	–	9 µM
